Experimental data from PubChem BioAssay (EPA / NIEHS).
Active and inactive are the calls of the source. Rule for the calls: active = hit-call score of the fitted dose curve at least 0.9, where 1 is the maximum; inactive = score below 0.9.

Test: ATG_CRE_CIS: Attagene CIS-FACTORIAL HepG2 Assay for human cAMP Responsive Element (CRE) binding protein 3 (AID 2282926)
Settings: HepG2 CRE cis-reporter, Attagene multiplexed mRNA; actives raise or lower the signal
Protocol: ATG_CIS is a cell-based, multiplexed-readout assay that uses HepG2, a human liver cell line, with measurements taken at 24 hours after chemical dosing in a 24-well plate.ATG_CRE_CIS is one of 52 assay component(s) measured or calculated from the ATG_CIS assay. It is designed to make measurements of mRNA induction, a form of inducible reporter, as detected with fluorescence intensity signals by Reverse transcription polymerase chain reaction (RT-PCR) and Capillary electrophoresis technology.Data from the assay component ATG_CRE_CIS was analyzed into 1 assay endpoint. This assay endpoint, ATG_CRE_CIS, was analyzed with bidirectional fitting relative to DMSO as the negative control and baseline of activity. Using a type of inducible reporter, measures of mRNA for gain or loss-of-signal activity can be used to understand the reporter gene at the transcription factor-level as they relate to the gene CREB3. Furthermore, this assay endpoint can be referred to as a primary readout, because this assay has produced multiple assay endpoints where this one serves a reporter gene function. To generalize the intended target to other relatable targets, this assay endpoint is annotated to the dna binding intended target family, where the subfamily is basic leucine zipper.
Human liver HepG2 cells are transiently transfected with multiple reporter transcription units (MRTUs) in 6-well plates using FuGene 6 reagent (Roche; 3 ml FuGene/1 mg DNA). The MRTU constructs are regulated by a cis-regulating element (promoter). […] A major difference between the CIS and TRANS system is that in CIS activities of endogenous TFs are measured, whereas the TRANS assay evaluates changes in activities of exogenous, chimeric NR-Gal4 proteins. […] At the end of 24 hour incubation, total RNA was isolated using TriZol reagent (Invitrogen). The isolated RNA is then reverse-transcribed using oligo(dT) primer and Mo-MLV reverse transcriptase (Invitrogen) with DNAse I (Ambion) treatment for 30 min. The one-tenth of the produced cDNA was amplified by PCR using Taq DNA polymerase (Invitrogen) and two reporter sequence-specific primers. The PCR products were fluorescently labeled by primer extension with 6-arboxyfluorescein (6-FAM) 5'-labeled reporter sequence-specific primer (2 min at 95 C, 20 s at 68 C and 10 min at 72 C) and these products were digested with 5U of HpaI (New England Biolabs) for 2h at 37 C. The fragments were purified using Qiaquick PCR columns (Qiagen), analyzed on an ABI 3130xL genetic analyzer (Applied Biosystems) with peak positions identified by using a set of X-rhodamine (ROX)-labeled MapMarker1000 molecular weight standards (BioVentures). The raw capillary electrophoresis data was processed using Attagraph software (Attagene).
For O=C(NCNC(=O)NC1C(=O)NC(=O)N1CO)NC1C(=O)NC(=O)N1CO (stereo not given), the outcome was “inactive”. With CC1(C)[C@H](C(=O)O[C@H](C#N)c2cccc(Oc3ccccc3)c2)[C@@H]1C=C(Br)Br the outcome was “inactive”. For CCC(C)(C)O, the outcome was “inactive”. With O=C(CCN1CC1)OCC(CO)(COC(=O)CCN1CC1)COC(=O)CCN1CC1 the outcome was “inactive”. In the case of O=S(=O)(O)OOS(=O)(=O)O, the outcome is reported as “inactive”. For CCOP(=O)(OCC)Oc1ccc([N+](=O)[O-])cc1, the outcome was “inactive”. With CCC(Br)(CC)C(=O)NC(N)=O the outcome was “inactive”. In the case of Cc1ccc(OP(=O)(Oc2ccc(C)cc2)Oc2ccc(C)cc2)cc1 (tested in a mixture with another compound), the outcome is reported as “inactive”. For O=C1Nc2ccc(Cl)cc2C(c2ccccc2)=NC1O (stereo not given), the outcome was “inactive”. With CN(N=O)c1ccccc1 the outcome was “inactive”. In the case of CCOC(=O)N(C)N=O, the outcome is reported as “inactive”. For CCCCCCCCCCCC#N, the outcome was “inactive”. For CC(C)(Cl)Cl, the outcome was “inactive”. With O=[N+]([O-])c1cc([N+](=O)[O-])c2ccccc2c1 the outcome was “inactive”. In the case of CC(=O)C=Cc1ccccc1, the outcome is reported as “inactive”. For c1ccc(Nc2ccc3ccccc3c2)cc1, the outcome was “inactive”. For COCC(=O)N(c1c(C)cccc1C)N1CCOC1=O, the outcome was “inactive”. With S=c1[nH]c2ccccc2[nH]1 the outcome was “inactive”. For N#Cc1cc(I)c(O)c(I)c1, the outcome was “inactive”. For [N-]=[N+]=CC(=O)OC[C@H](N)C(=O)O, the outcome was “inactive”. In the case of C[N+](=O)[O-], the outcome is reported as “inactive”. In the case of CC1(C)C(=O)NC(=O)NC1=O, the outcome is reported as “inactive”. For O=[N+]([O-])O, the outcome was “inactive”. With CN(C)N the outcome was “inactive”. With O=C=Nc1ccccc1 the outcome was “inactive”. In the case of Cc1ncc(C[n+]2csc(CCO)c2C)c(N)n1, the outcome is reported as “inactive”. For CC(C)CCCCCCCOP(=O)(Oc1ccccc1)Oc1ccccc1, the outcome was “inactive”. In the case of C=CC(=O)OCC(CC)CCCC (stereo not given), the outcome is reported as “inactive”. With CCOC(=O)COc1ccc(Cl)cc1Cl the outcome was “inactive”. For CCc1cc(C)cc(CC)c1-c1c(OC(=O)C(C)(C)C)n2n(c1=O)CCOCC2, the outcome was “inactive”. With Nc1ccc([N+](=O)[O-])cc1N the outcome was “inactive”. In the case of CN1C(=O)CCS(=O)(=O)C1c1ccc(Cl)cc1 (stereo not given), the outcome is reported as “inactive”. In the case of O=C(NC(=O)c1c(F)cccc1F)Nc1ccc(Oc2ccc(C(F)(F)F)cc2Cl)cc1F, the outcome is reported as “inactive”. For C[N+](C)(C)CC(=O)[O-], the outcome was “inactive”. With O=C(O)CCl the outcome was “inactive”. With c1ccc(P(c2ccccc2)c2ccccc2)cc1 the outcome was “inactive”. For CC[N+](=O)[O-], the outcome was “inactive”. For CNC(=O)Oc1cc(C)c(SC)c(C)c1, the outcome was “inactive”. In the case of O=C1C=CC(=O)C=C1, the outcome is reported as “inactive”. In the case of C=CC(=O)OCCCCOC(=O)C=C, the outcome is reported as “inactive”.
